Source: PubChem BioAssay AID1159580 (chemical genetic matrix, 2015)
Among all 5,500 compounds or so, about 2,000 (36%) were called active. Another 18% or so got no clear call; they are omitted. Cut-off read from the data, not from the text of the source: active = normalized growth mostly below about 0.91 (no sharp cut-off); inconclusive = no clear call, values can overlap the other calls; inactive = mostly above about 0.92. The list shows a part of the results.

Assay: chemical genetic growth profiling, strain panel (AID 1159580);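 note: tested at 20 µM; growth read once vehicle control cultures reached saturation at 30 °C; 1 = growth at the plate median or of vehicle wells; lower values mean less growth of the strain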
Details: S. cerevisiae deletion strains, growth OD
[1] = locus YAL040C, strain CLN3, stronger effect = lower value
[2] = locus YCL061C, strain MRC1 (second series), stronger effect = lower value
[3] = locus YDR363W, strain ESC2, stronger effect = lower value
[4] = locus YER002W, strain NOP16, stronger effect = lower value
[5] = locus YMR263W, strain SAP30, stronger effect = lower value
[6] = locus YMR307W, strain GAS1, stronger effect = lower value
[7] = locus YNL175C, strain NOP13, stronger effect = lower value
[8] = locus YNL197C, strain WHI3, stronger effect = lower value
[9] = locus YNL224C, strain SQS1, stronger effect = lower value
[10] = locus YOR083W, strain WHI5 (second series), stronger effect = lower value

Measured: normalized growth

C[N+]1(C)C2CC(OC(=O)C(CO)c3ccccc3)CC1C1OC12 (configuration not stated)
inactive: locus YAL013W, strain DEP1, stronger effect = lower value 1.03 | [1] 0.975 | [2] 0.995 | [3] 0.985 | [4] 0.997 | locus YGR229C, strain SMI1, stronger effect = lower value 1.05 | [5] 1 | [6] 1.01 | locus YNL128W, strain TEP1, stronger effect = lower value 0.992 | [7] 0.973 | [8] 0.982 | [9] 0.988 | locus YNL322C, strain KRE1, stronger effect = lower value 1 | [10] 0.978 | locus YPL055C, strain LGE1, stronger effect = lower value 1.02 | locus YPL241C, strain CIN2, stronger effect = lower value 0.993

C[N+]1(C)C2CC(OC(=O)[C@H](CO)c3ccccc3)CC1C1OC12 (some centres not stated)
inactive: [1] 0.999 | [2] 1 | [3] 0.998 | [4] 0.981 | [5] 0.998 | [6] 0.946 | locus YNL153C, strain GIM3, stronger effect = lower value 0.99 | [7] 0.996 | [8] 0.988 | [9] 0.994 | [10] 0.991
